This note sets out measurements from PubChem BioAssay AID463173 (ICCB-Longwood Screening Facility, Harvard Medical School, 2010).

In all, about 52,000 compounds went through this assay and about 4,300 (8.3%) were called active. Many of the other results were omitted from the sample, so actives are more common in it than they were. A number with no mark means an inactive call. No stated cut-off is given here; in the data, active means survival mostly below about 52% (no sharp cut-off); inactive means mostly above about 56%.

This assay relates to DeltatarO mutant. Description: growth inhibition of S. aureus wild type versus tarO mutant, primary screen, teichoic acid synthesis inhibitors, RN4220, OD600 (AID 463173). The note with it: OD600, 18 h, hits give low values, screened at 18.75 µg/mL (by protocol).
Turning to `CCS(=O)(=O)c1cccc(C(=O)N2CCN(c3nc4c(C)ccc(Cl)c4s3)CC2)c1`, the survival is 78%.
The figure for `COCC(=O)N1CCC(n2nnc3cc(F)ccc32)CC1` is 53%; for `CC(CC1C(C#N)=C(N)SC(N)=C1C#N)c1ccccc1` (stereo not given) it is 51%; for `Cc1cc(NC(=O)c2cc(-c3ccc(Cl)cc3)on2)nn1Cc1ccc(Cl)cc1` it is 140%.
Then `COc1ccc(NC(=O)c2c(NC(=O)COc3ccccc3)sc3c2CCC(C)C3)cc1` (stereo not given), with 120%; and `CCCc1ccc(OCC(=O)Nc2sc3c(c2C(=O)OCC)CCC(C(C)(C)C)C3)cc1` (stereo not given), with 125%.
The figure for `Cc1ccc2c(=O)cc(C(=O)Nc3ccc(S(=O)(=O)Nc4nc(C)cc(C)n4)cc3)oc2c1` is 78%.
As to `Cc1ccc(C(=O)CSc2nc(-c3ccccc3)nc3c2CCCC3)cc1C`, the survival was 15% (active).
The figure for `Cc1ccc(CNC(=O)C2CCCN(c3nn4cc(-c5ccc(C)cc5)nc4s3)C2)cc1` (stereo not given) is 93%; for `Cc1ccc(N2C(=O)CSC23C(=O)N(CC(=O)NC2CCCCC2)c2ccccc23)cc1C` (stereo not given) it is 94%.
The figure for `COc1ccc(CNC(=O)c2cc(-c3ccc(OC)cc3)nc3n[nH]c(-c4cccc([N+](=O)[O-])c4)c23)cc1` is 68%; for `CCN1CCSc2ccc(C(=O)NCc3cccc(Br)c3)cc21` it is 46% (active); for `COc1ccc(NC(=O)N2CCOc3ccc(Cl)cc32)cc1` it is 44% (active).
`O=C(CSc1cn(CC(=O)N2CCOCC2)c2ccccc12)Nc1ccccc1C(F)(F)F`: the survival was 65%.
The figure for `CCN(CC)S(=O)(=O)c1ccc2c(c1)N(CC(=O)N1CCN(c3ccc(F)cc3)CC1)C(=O)CO2` is 94%; for `CCc1cccc(NC(=O)CSc2nnc(-c3cc4occc4n3C)n2-c2ccccc2C)c1` it is 89%; for `CCN(CC)S(=O)(=O)c1cccc(C(=O)NCc2ccccc2)c1` it is 49%.
Then `Cc1ccccc1CN1C(=O)c2ccccc2Sc2ccc(C(=O)NCc3ccccc3)cc21`, with 37% (active); and `CCC(C(=O)Nc1cc(F)ccc1F)n1nc(C)c2c(C)n(-c3ccc(C)cc3)nc2c1=O` (stereo not given), with 87%.
Then `COc1ccc(-n2c(-c3ccc(C)cc3)cc3c2CC(C)(C)CC3=O)cc1Cl`, with 80%; and `COc1ccc(Cn2c(SCc3ccc(C(=O)NCc4ccc(C)cc4)cc3)nc3cccnc32)cc1`, with 58%.
As for `COCC(=O)NCc1nc2cccnc2n1Cc1ccc(F)cc1`, the survival was 60%.
The figure for `O=C(Nc1ccc(Br)cc1)c1ccc2c3c(onc13)-c1ccccc1C2=O` is 72%; for `COc1cccc(CNC(=O)C2CCCN(S(=O)(=O)N(C)c3ccc(F)cc3)C2)c1OC` (stereo not given) it is 87%; for `COc1ccc(NC(=O)c2csc3c2CCCCC3)cc1` it is 70%.
The figure for `CCn1cc(S(=O)(=O)c2ccc(C)cc2)c(=O)c2cc(F)c(N3CCCCCC3)cc21` is 90%.
Then `CCCOc1ccc(CN(C(=O)c2cc(=O)c3ccc(C)cc3o2)C2CCS(=O)(=O)C2)cc1` (stereo not given), with 36% (active); and `O=C1CN(C(=O)COc2ccc(Cl)cc2)C(c2ccc(F)cc2)c2cc(Br)ccc2N1` (stereo not given), with 36% (active).
For the compound `Cc1cccc(-c2noc(-c3ccccc3OCC(=O)Nc3ccc([N+](=O)[O-])cc3)n2)c1`, the survival was 50%.
Then `Cc1ccc(NC(=O)Cn2cc(C(=O)C3CC3)c3ccccc32)cc1`, with 148%; and `CCOc1ccc(C(=O)Nc2ccc(-c3nc4ccccc4s3)c(C)c2)cc1OCC`, with 99%.
The figure for `COc1cc2[nH]c(=O)c(C(=O)NC3CCCC3)c(O)c2cc1OC` is 98%; for `Cc1ccc(NC(=O)c2c(C)oc3nc(C)nc(N4CCCC4)c23)c(C)c1` it is 70%.
Then `COc1ccc(CCC(=O)NCCc2csc(-c3cccc(F)c3)n2)cc1`, with 83%.
As for `Cc1oc(CSCCSCc2cc(C(=O)O)c(C)o2)cc1C(=O)O`, the survival was 94%.
The figure for `O=C(NC12CCC(O)C(SC1)C2O)c1ccccc1` (stereo not given) is 109%; for `Cc1ccc(C)c(Cn2c(C3CC(=O)N(c4ccccc4C)C3)nc3ccccc32)c1` (stereo not given) it is 80%; for `CCN(Cc1ccccc1)Cc1c(O)ccc2oc(C)c(C(=O)Nc3ccccc3C)c12` it is 29% (active).
The figure for `CCOc1ccc(CCNC(=O)Cn2ccc3cc(S(=O)(=O)N4CCCCC4)ccc32)cc1` is 102%.
Then `Cc1ccc(NC(=O)Nc2ccc3nc(N4CCN(C)CC4)cc(C)c3c2)cc1C`, with 101%.
As to `CCCN1CC=C2C(C#N)=C(N)C(C#N)(C#N)C(c3ccc(F)cc3F)C2C1` (stereo not given), the survival is 77%.
For `CCCSc1oc(-c2ccco2)nc1S(=O)(=O)c1ccc(Cl)cc1`, the survival was 51%.
The figure for `CCOc1ccc(-n2c(-c3ccc(Br)cc3)cc3c2CC(C)(C)CC3=O)cc1` is 17% (active).
Then `COc1ccccc1CNC(=O)CCC1N=C2c3ccccc3N=C(SCC(=O)NCCc3ccc(OC)c(OC)c3)N2C1=O` (stereo not given), with 92%; and `Cn1cc(C(=O)O)c(=O)c2ccccc21`, with 80%; and `CC1CCCN(CCCNC(=O)c2ccc3c(c2)N(Cc2ccc(Cl)cc2)C(=O)c2ccccc2S3(=O)=O)C1` (stereo not given), with 145%.
Regarding `COc1ccc(CCNC(=O)CCSCc2ccccc2Cl)cc1OC`, the survival is 76%.
Then `Cc1ccc(-n2nc3ccc(NC(=O)c4cc5ccccc5o4)cc3n2)cc1`, with 70%; and `O=C(CC1(O)C(=O)N(CCc2ccccc2)c2ccc(Br)cc21)c1ccccc1` (stereo not given), with 25% (active); and `COc1cc(NC(=O)Cn2ncc3c([nH]c4ccc(C)cc43)c2=O)cc(OC)c1OC`, with 86%.
As for `CCOc1ccc(CCNC(=O)Cn2ccc3cc(S(=O)(=O)N4CCCCCC4)ccc32)cc1`, the survival was 126%.
The figure for `CCCOc1ccc(-c2cccc(NS(=O)(=O)c3cc(OC)ccc3OC)c2)nn1` is 99%; for `O=C(Nc1ccc2nc(SCC(=O)N3CCCC3)sc2c1)c1cccc(Cl)c1` it is 52%; for `Cc1ccc(C(=O)Nc2onc3c2CCCC3)cc1` it is 46% (active).
The figure for `Cc1ccc(N2CC(NC(=O)c3ccccc3C(F)(F)F)CC2=O)cc1C` (stereo not given) is 55%.
On to `Cc1nc(N2CCCC2)c2c(C(=O)N3CCN(c4cc(Cl)ccc4C)CC3)c(C)oc2n1`, for which the survival was 102%.
The figure for `Cc1ccc(-c2nc(CSc3nnc(C)n4c3cc3occc34)c(C)o2)cc1` is 72%; for `O=C(NCc1ccccc1)c1ccc2c(c1)CCN2S(=O)(=O)c1ccccc1` it is 36% (active).
Then `COc1ccc2oc(=O)c(C(=O)N3CCC(C(N)=O)CC3)cc2c1`, with 79%; and `CN(C)CCCC1(O)c2ccccc2CCc2ccccc21`, with 85%.
The figure for `COc1ccc(Cn2c(C(=O)O)c(CNC3CCC(C)CC3)c3ccc(C)cc32)cc1` (stereo not given) is 115%; for `CCOC(=O)c1ccc(-c2ccc(C=C(C#N)C#N)o2)cc1` it is 87%.
With `COc1ccc(N(Cc2cc3ccccc3[nH]c2=O)C(=O)c2cccc(Cl)c2)cc1`, the survival was 87%.
With `NC(=O)CC(c1ccccc1)c1ccc2c(c1)OCO2` (stereo not given), the survival is 97%.
Then `CNC(=O)c1cc2c(n(-c3ccc(C)cc3)c1=O)CC(C)(C)CC2=O`, with 93%.
As to `COc1ccc(CNC(=O)CCc2c(C)nn(-c3ccc(N4CCOCC4)nn3)c2C)c(OC)c1`, the survival is 85%.
The figure for `Cc1cccc(NC(=O)c2c(NC(=O)c3cccs3)sc3c2CCC(C)C3)c1` (stereo not given) is 60%.
Then `CCc1ccc(S(=O)(=O)Nc2ccc3oc(C)c(C(=O)OCCOC)c3c2)cc1`, with 32% (active); and `Cc1ccc(CN(Cc2ccco2)C(=O)COc2ccc(C)c(C)c2)cc1`, with 68%.
Then `Cc1cccc(NC(=O)CSc2nc3ccccc3nc2N2CCC(C)CC2)c1`, with 8% (active).
For `O=C(Nc1ccccc1)N(Cc1c[nH]c2ccccc12)C1CCCCCC1`, the survival was 52%.
Turning to `CN(c1ccc(F)cc1)S(=O)(=O)N1CCCC(C(=O)NCc2cccc(Br)c2)C1` (stereo not given), the survival is 72%.
Consider `O=C1c2ccccc2-c2nc3ncnn3c(-c3ccc4c(c3)OCO4)c21`, for which the survival is 49% (active).
Then `COc1ccc(CNC(=O)Cn2c(SCC(=O)Nc3ccc(OC)cc3)nc3ccccc32)cc1`, with 89%.
Then `CCOc1ccc2[nH]c(=O)c(CN(Cc3ccccc3OC)C(=O)N3CCCC3)cc2c1`, with 96%.
Then `CCOc1ccc(C(=O)NCC(c2ccc3c(c2)OCO3)N2CCN(c3ccc(F)cc3)CC2)cc1` (stereo not given), with 87%.
On to `O=c1c2sc3ccccc3c2n(Cc2cccc(C(F)(F)F)c2)c(=O)n1Cc1ccc(F)cc1`, for which the survival was 114%.
The figure for `COc1cc(C(=O)N2CCN(CCc3ccncc3)CC2)cc(OC)c1OC` is 89%; for `CCN(C(=O)c1ccc2c(=O)n3c(nc2c1)CCCCC3)c1cc(C)ccc1C` it is 89%.
The figure for `COc1ccc(CCNC(=O)CCCCn2c(=O)c3ccccc3n(CC(=O)Nc3c(C)cccc3C)c2=O)cc1OC` is 115%; for `CCc1cccc(NC(=O)C2CCCN2S(=O)(=O)c2ccc3nc(-c4ccccc4)[nH]c3c2)c1` (stereo not given) it is 35% (active); for `O=C(c1cc(-c2cccc(Cl)c2)on1)N1CCN(c2ccccc2)CC1` it is 23% (active).
The figure for `Cc1ccc2c(C)c(C(=O)N(Cc3ccc(Cl)cc3)C3CCS(=O)(=O)C3)oc2c1` (stereo not given) is 34% (active); for `COc1cccc(C2=NS(=O)(=O)N(C)C(C(=O)Nc3cccc(O)c3)=C2)c1` it is 70%; for `COc1ccc(NC(=O)Cn2c(=O)nc(-c3ccccc3)c3ccccc32)cc1OC` it is 78%.
As to `O=C(Nc1cccc(F)c1)[C@@H](c1ccccc1)N1Cc2ccccc2C1=O`, the survival is 46% (active).
`Cc1ccc(-n2ncc3c(N4CCN(C)CC4)ncnc32)cc1`: the survival was 81%.
The figure for `COC(=O)c1[nH]c2ccc(F)cc2c1N` is 98%.
The figure for `CCOCCCNC(=O)c1[nH]c2cc(C)ccc2c1Sc1ccc(Cl)cc1` is 85%; for `Cc1ccccc1Cn1nnc2c(=O)[nH]c(C3CCN(C(=O)c4ccccc4)CC3)nc21` it is 17% (active); for `O=C(CSc1nc2ccsc2c(=O)n1-c1ccc(Br)cc1)NCc1ccccc1` it is 73%.
Then `Cc1cn2c(=O)cc(COc3ccc(NC(=O)c4cccc(F)c4)cc3)nc2s1`, with 125%; and `Cc1ccc(-c2nc(C)c(CCNS(=O)(=O)c3ccccc3F)s2)cc1`, with 76%; and `CCOc1ccc(C(=O)NCCc2sc(-c3ccc(F)cc3)nc2C)cc1`, with 90%.
As to `CN1CCN(C(=O)c2cnn(-c3cccc(Cl)c3)c2C2CCN(C(=O)OC(C)(C)C)CC2)CC1`, the survival is 95%.
The figure for `CCc1nn2c(=O)cc(COC(=O)c3ccccc3NC(=O)COc3ccccc3C)nc2s1` is 72%.
Turning to `CC(C)NC(=O)c1cnn2c(C(F)F)cc(-c3ccccc3)nc12`, the survival was 92%.
The figure for `COc1ccc(OC)c(S(=O)(=O)Nc2cc3c(C(C)=O)c(C)oc3c3ccccc23)c1` is 52%.
The figure for `CCCCN(CC)C(=O)CSc1nc2n[nH]c(C)c2c(=N)n1-c1cccc(Cl)c1` is 17% (active).
The figure for `CC(C)(C)c1ccc(-c2nc3cc(NC(=O)c4cc5ccccc5o4)ccc3o2)cc1` is 71%.
